Results from PubChem BioAssay (Tox21).
Records with an inconclusive call do not appear. Active and inactive are the calls of the source. Calls follow the shape of the dose curve; as a rule, active = well fitted cell-killing curve with a large enough effect in the repeat runs; inconclusive = weak or mixed curves, or effect the other way; inactive = no such curve, though single readings can be large or run the other way.

Experiment: qHTS assay to identify small molecule agonists of the vitamin D receptor (VDR) signaling pathway - cell viability counter screen (AID 743224); also: nearly all actives have a fitted effect of over 50% in size
Settings: VDR-bla HEK293T viability, CellTiter-Glo luminescence, 16 h; series mostly up to 62.6 µM; activity change, negative = cytotoxicity: at the top concentration
Text: U.S. Tox21 Program National Center for Advancing Translational Sciences [NCATS] NIH Chemical Genomics Center [NCGC] U.S. Environmental Protection Agency [EPA] National Institutes of Environmental Health Sciences [NIEHS] National Toxicology Program [NTP] U.S. Food and Drug Administration [FDA] Tox21 Assay Overview: The vitamin D receptor (VDR), a member of nuclear hormone receptor superfamily, plays a critical role in calcium homeostasis and bone metabolism. It is also involved in cell differentiation and growth, and thrombogenicity. […] The cytotoxicity of the Tox21 compound library against the VDR-bla cell line was tested in parallel by measuring the cell viability using CellTiter-Glo assay (Promega, Madison, WI) in the same wells.
Tox21 Assay Protocol Summary: VDR-bla cells were dispensed at 2,000 cells/6 uL/well into black wall/clear-bottom 1536-well plates using a Multidrop Combi (Thermo Fisher Scientific, Waltham, MA) dispenser. After the assay plates were incubated at a 37C and 5% CO2 for 4 h, 23 nL of compounds dissolved in DMSO, positive controls or DMSO only was transferred to the assay plate by a Pintool station (Kalypsys, San Diego, CA). The plates were incubated at 37C and 5% CO2 for 16 h. After 1 uL of LiveBLAzerTM B/G FRET substrate was added using a Bioraptr Flying Reagent Dispenser (FRD) workstation (Beckman Coulter, Indianapolis, IN, USA), the plates were incubated at room temperature for 2 h, and fluorescence intensity was measured by an Envision plate reader (PerkinElmer, Shelton, CT). For cell viability readout that measures cytotoxicity, 3 ul/well of CellTiter-Glo reagent was added into the assay plates using a FRD. After 30 min incubation at room temperature, the luminescence intensity in the plates was measured using a ViewLux (PerkinElmer) plate reader.
% is scaled to controls: 0 for no effect and ±100 for the full control effect; potency is read from the fitted curve at half-maximal effect.

SMILES | activity change, negative = cytotoxicity | Potency
O=NN1CCNCC1 | 9.12% [at 81.1 µM] (inactive) | –
COC(=O)C(Cl)C(=O)OC | -0.364% (inactive) | –
CC(=O)c1cc2c(cc1C)C(C)(C)C(C)CC2(C)C (stereo not given) | – | 49 µM (active)
CCC(Cl)CCl (stereo not given) | 0.678% [at 81.1 µM] (inactive) | –
O=[N+]([O-])c1ccc(F)c([N+](=O)[O-])c1 | -13.1% [at 81.1 µM] (inactive) | –
ClP(Cl)(Cl)(Cl)Cl | 3.66% [at 81.1 µM] (inactive) | –
CCC(COC(=O)c1cc(OC)c(OC)c(OC)c1)(c1ccccc1)N(C)C (stereo not given) | -8.74% (inactive) | –
[CH3][Sn]([CH3])([Cl])[Cl] | – | inactive
CCOC(=O)COc1cc(-c2nn(C)c(OC(F)F)c2Cl)c(F)cc1Cl | 6.52% (inactive) | –
O=C(CBr)OCc1ccccc1 | -13.5% (inactive) | –
N#C/C(N)=C(/N)C#N | -2.58% (inactive) | –
CCOP(O)OCC | 7% (inactive) | –
N#Cc1ccc(Cl)cc1 | -2.27% (inactive) | –
Cl/C=C\C[N+]12CN3CN(CN(C3)C1)C2 | -4.07% (inactive) | –
N#CCC#N | -10.5% (inactive) | –
Nc1ccc([N+](=O)[O-])cc1[N+](=O)[O-] | -2.78% (inactive) | –
CCCCOC(=O)c1ccccc1C(=O)OCc1ccccc1 | 3.55% (inactive) | –
C=CCN1CC[C@]23c4c5ccc(O)c4O[C@H]2C(=O)CC[C@@]3(O)[C@H]1C5 | 5.4% (inactive) | –
Nc1nc(=S)[nH][nH]1 | 0.0245% (inactive) | –
C=CC(=O)OCCCCO | 1.47% (inactive) | –

SMILES | activity change, negative = cytotoxicity | Potency
CCOc1ccc(C(C)(C)COCc2cccc(Oc3ccccc3)c2)cc1 | 3.58% (inactive) | –
CC1Sc2c(C(=O)O)c(=O)c3cc(F)c(N4CCNCC4)cc3n21 (stereo not given) | 3.4% (inactive) | –
COC(=O)C(C)N(C(=O)Cc1ccccc1)c1c(C)cccc1C (stereo not given) | -6.93% (inactive) | –
CC1(C)CCC(Cc2ccc(Cl)cc2)C1(O)Cn1cncn1 (stereo not given) | -2.4% (inactive) | –
C=C(C#N)CCC#N | 18% (inactive) | –
CC(O)(CS(=O)(=O)c1ccc(F)cc1)C(=O)Nc1ccc(C#N)c(C(F)(F)F)c1 (stereo not given) | 0.611% (inactive) | –
Cc1ccccc1CCl | 2.46% (inactive) | –
NC(=O)CI | -3.23% [at 81.1 µM] (inactive) | –
CC[C@H]1C[C@H]2[C@@H]3CCC4=CC(=O)CC[C@@H]4[C@H]3CC[C@]2(C)[C@H]1O | 6.53% (inactive) | –
CC(Cl)Cl | -2.18% (inactive) | –
Brc1ccc(Oc2ccccc2)cc1 | -0.501% (inactive) | –
C#CCOC(C(=O)OCCN(C)C)(c1ccccc1)c1ccccc1 | 3.75% (inactive) | –
CC(C)(CCl)C(=O)Cl | -18% (inactive) | –
CN1C(=O)C(O)N=C(c2ccccc2)c2cc(Cl)ccc21 (stereo not given) | 13.9% [at 81.1 µM] (inactive) | –
[O-][Cl+]O | 0.495% (inactive) | –
C=CC(C)=O | 5.99% (inactive) | –
CCOP(=O)(OCC)SCCSCC | 18.8% (inactive) | –
Nc1nc(N)nc(N)n1 | 15.1% [at 81.1 µM] (inactive) | –
ClCC(Br)CBr (stereo not given) | 1.8% (inactive) | –
CNP(=O)(OC)Oc1ccc(C(C)(C)C)cc1Cl (stereo not given) | -5.96% (inactive) | –
